# Test results: PMC5540273 (PLoS ONE, 2017)
# Where “and” joins values, the source holds several entries; their conditions need not be identical. Identical values can stand only once. Like-named read-outs stand apart in the source and are kept apart here.
# Legend:
# MEK1 = tested on: T1, MEK1; settings: concentration: 1 μM, replicates: in singlicate, n = 1
# T1 construct: gene MAP2K1
# MEK2 = tested on: T2, MEK2; settings: concentration: 1 μM, replicates: in singlicate, n = 1
# T2 construct: gene MAP2K2
# MEK3 = tested on: T3, MEK3; settings: concentration: 1 μM, replicates: in singlicate, n = 1
# T3 construct: gene MAP2K3
# MEK4 = tested on: T4, MEK4; settings: concentration: 1 μM, replicates: in singlicate, n = 1
# T4 construct: gene MAP2K4
# MEK5 = tested on: T5, MEK5; settings: concentration: 1 μM, replicates: in singlicate, n = 1
# T5 construct: gene MAP2K5
# MEK6 = tested on: T6, MEK6; settings: concentration: 1 μM, replicates: in singlicate, n = 1
# T6 construct: gene MAP2K6
# MELK = settings: concentration: 1 μM, replicates: in singlicate, n = 1
# MERTK = settings: concentration: 1 μM, replicates: in singlicate, n = 1
# MET = settings: concentration: 1 μM, replicates: in singlicate, n = 1
# MINK = tested on: T7, MINK; settings: concentration: 1 μM, replicates: in singlicate, n = 1
# T7 construct: gene MINK1
# MKK7 = settings: concentration: 1 μM, replicates: in singlicate; n = 1
# MKNK1 = settings: concentration: 1 μM, replicates: in singlicate, n = 1
# MKNK2 = settings: concentration: 1 μM, replicates: in singlicate, n = 1
# MLCK = tested on: T8, MLCK; settings: concentration: 1 μM, replicates: in singlicate, n = 1
# T8 construct: gene MYLK3
# MLK1 = tested on: T9, MLK1; settings: concentration: 1 μM, replicates: in singlicate, n = 1
# T9 construct: gene MAP3K9
# MLK2 = settings: concentration: 1 μM, replicates: in singlicate, n = 1
# MLK3 = settings: concentration: 1 μM, replicates: in singlicate, n = 1
# MRCKA = settings: concentration: 1 μM, replicates: in singlicate, n = 1
# MRCKB = tested on: T10, MRCKB; settings: concentration: 1 μM, replicates: in singlicate, n = 1
# T10 construct: gene CDC42BPB
# MST1R = settings: concentration: 1 μM, replicates: in singlicate, n = 1
# 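Note: KINOMEscan kinase panel screen.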
structure (smiles),measurement,setting,value
Nc1nccc(-c2c(-c3ccc(F)cc3)ncn2C2CCN(CC(F)(F)F)CC2)n1 [SB-236560],%Inh,MEK1,0%
same,%Inh,MEK2,0%
same,%Inh,MEK3,30%
same,%Inh,MEK4,0%
same,%Inh,MEK5,10%
same,%Inh,MEK6,0%
same,%Inh,MELK,0%
same,%Inh,MERTK,9%
same,%Inh,MET,0%
same,%Inh,MINK,43%
same,%Inh,MKK7,30%
same,%Inh,MKNK1,34%
same,%Inh,MKNK2,35%
same,%Inh,MLCK,0%
same,%Inh,MLK1,0%
same,%Inh,MLK2,0%
same,%Inh,MLK3,2%
same,%Inh,MRCKA,0%
same,%Inh,MRCKB,14%
same,%Inh,MST1R,17%
Cc1ccc(NC(=O)c2ccnc(N3CCN(C)CC3)c2)cc1-c1ccc(C(=O)NCC2CC2)cc1 [GW775604],%Inh,MEK1,3%
same,%Inh,MEK2,25%
same,%Inh,MEK3,1%
same,%Inh,MEK4,0%
same,%Inh,MEK5,2%
same,%Inh,MEK6,11%
same,%Inh,MELK,0%
same,%Inh,MERTK,0%
same,%Inh,MET,0%
same,%Inh,MINK,0%
same,%Inh,MKK7,0%
same,%Inh,MKNK1,2%
same,%Inh,MKNK2,0%
same,%Inh,MLCK,16%
same,%Inh,MLK1,0%
same,%Inh,MLK2,21%
same,%Inh,MLK3,0%
same,%Inh,MRCKA,0%
same,%Inh,MRCKB,0%
same,%Inh,MST1R,0%
NCCNS(=O)(=O)c1ccc(-c2ccnc3[nH]ccc23)cc1 [GSK977617],%Inh,MEK1; 1 µM,24% and 17%
same,%Inh,MEK2; 1 µM,52% and 48%
same,%Inh,MEK3; 1 µM,46% and 21%
same,%Inh,MEK4; 1 µM,42% and 23%
same,%Inh,MEK5; 1 µM,88% and 70%
same,%Inh,MEK6; 1 µM,18% and 11%
same,%Inh,MELK; 1 µM,99.2% and 95.2%
same,%Inh,MERTK; 1 µM,73% and 57%
same,%Inh,MET; 1 µM,20% and 0%
same,%Inh,MINK; 1 µM,48% and 34%
same,%Inh,MKK7,0%
same,%Inh,MKNK1; 1 µM,35% and 28%
same,%Inh,MKNK2; 1 µM,97% and 94.8%
same,%Inh,MLCK; 1 µM,88% and 77%
same,%Inh,MLK1; 1 µM,21% and 2%
same,%Inh,MLK2; 1 µM,21% and 18%
same,%Inh,MLK3; 1 µM,22% and 0%
same,%Inh,MRCKA; 1 µM,44% and 0%
same,%Inh,MRCKB; 1 µM,80% and 62%
same,%Inh,MST1R; 1 µM,21% and 16%
O=c1cc(N2CCOCC2)nc2n(Cc3cccc(Cl)c3Cl)c(C3CC3)nn12 [GSK2358994],%Inh,MEK1,17%
same,%Inh,MEK2,13%
same,%Inh,MEK3,22%
same,%Inh,MEK4,0%
same,%Inh,MEK5,6%
same,%Inh,MEK6,17%
same,%Inh,MELK,3%
same,%Inh,MERTK,34%
same,%Inh,MET,0%
same,%Inh,MINK,0%
same,%Inh,MKK7,0%
same,%Inh,MKNK1,0%
same,%Inh,MKNK2,0%
same,%Inh,MLCK,0%
same,%Inh,MLK1,0%
same,%Inh,MLK2,0%
same,%Inh,MLK3,14%
same,%Inh,MRCKA,0%
same,%Inh,MRCKB,0%
same,%Inh,MST1R,14%
O=c1cc(N2CCOCC2)nc2n(Cc3cccc(C(F)(F)F)c3)ccn12 [GSK2297543],%Inh,MEK1,0%
same,%Inh,MEK2,0%
same,%Inh,MEK3,0%
same,%Inh,MEK4,31%
same,%Inh,MEK5,0%
same,%Inh,MEK6,0%
same,%Inh,MELK,4%
same,%Inh,MERTK,0%
same,%Inh,MET,0%
same,%Inh,MINK,0%
same,%Inh,MKK7,0%
same,%Inh,MKNK1,0%
same,%Inh,MKNK2,0%
same,%Inh,MLCK,0%
same,%Inh,MLK1,0%
same,%Inh,MLK2,14%
same,%Inh,MLK3,19%
same,%Inh,MRCKA,0%
same,%Inh,MRCKB,0%
same,%Inh,MST1R,12%
O=C(NCCNc1ccnc(Nc2ccc(F)cc2)n1)c1cc2ccccc2s1 [GSK1379874],%Inh,MEK1,0%
same,%Inh,MEK2,0%
same,%Inh,MEK3,41%
same,%Inh,MEK4,29%
same,%Inh,MEK5,22%
same,%Inh,MEK6,0%
same,%Inh,MELK,0%
same,%Inh,MERTK,0%
same,%Inh,MET,0%
same,%Inh,MINK,7%
same,%Inh,MKK7,0%
same,%Inh,MKNK1,2%
same,%Inh,MKNK2,0%
same,%Inh,MLCK,0%
same,%Inh,MLK1,6%
same,%Inh,MLK2,0%
same,%Inh,MLK3,17%
same,%Inh,MRCKA,13%
same,%Inh,MRCKB,0%
same,%Inh,MST1R,30%
COc1cc(Nc2nccc(N3CCC(NC(=O)c4cccc(NC(C)=O)c4)C3)n2)cc(OC)c1OC (centres unmarked) [GSK1379754],%Inh,MEK1,0%
same,%Inh,MEK2,0%
same,%Inh,MEK3,7%
same,%Inh,MEK4,17%
same,%Inh,MEK5,93.5%
same,%Inh,MEK6,0%
same,%Inh,MELK,19%
same,%Inh,MERTK,30%
same,%Inh,MET,21%
same,%Inh,MINK,27%
same,%Inh,MKK7,32%
same,%Inh,MKNK1,38%
same,%Inh,MKNK2,98.6%
same,%Inh,MLCK,1%
same,%Inh,MLK1,67%
same,%Inh,MLK2,50%
same,%Inh,MLK3,53%
same,%Inh,MRCKA,0%
same,%Inh,MRCKB,0%
same,%Inh,MST1R,20%
Cc1nnc(-c2ccc(C)c(-c3ccc(C(=O)Nc4ccc(NS(C)(=O)=O)cc4)cc3)c2)o1 [GW702865],%Inh,MEK1,8%
same,%Inh,MEK2,7%
same,%Inh,MEK3,0%
same,%Inh,MEK4,0%
same,%Inh,MEK5,18%
same,%Inh,MEK6,0%
same,%Inh,MELK,10%
same,%Inh,MERTK,0%
same,%Inh,MET,12%
same,%Inh,MINK,19%
same,%Inh,MKK7,0%
same,%Inh,MKNK1,0%
same,%Inh,MKNK2,0%
same,%Inh,MLCK,12%
same,%Inh,MLK1,5%
same,%Inh,MLK2,0%
same,%Inh,MLK3,7%
same,%Inh,MRCKA,0%
same,%Inh,MRCKB,0%
same,%Inh,MST1R,13%
C[C@@H](Oc1cc(-n2cnc3ccc(NC(=O)NC(C)(C)C)cc32)sc1C(N)=O)c1ccccc1Cl [GSK346294],%Inh,MEK1,0%
same,%Inh,MEK2,0%
same,%Inh,MEK3,0%
same,%Inh,MEK4,14%
same,%Inh,MEK5,18%
same,%Inh,MEK6,0%
same,%Inh,MELK,21%
same,%Inh,MERTK,8%
same,%Inh,MET,0%
same,%Inh,MINK,4%
same,%Inh,MKK7,0%
same,%Inh,MKNK1,0%
same,%Inh,MKNK2,0%
same,%Inh,MLCK,0%
same,%Inh,MLK1,0%
same,%Inh,MLK2,27%
same,%Inh,MLK3,37%
same,%Inh,MRCKA,12%
same,%Inh,MRCKB,5%
same,%Inh,MST1R,29%
c1ccc(-c2cc(-c3c[nH]nc3-c3ccccn3)ccn2)cc1 [GW576604],%Inh,MEK1,0%
same,%Inh,MEK2,0%
same,%Inh,MEK3,0%
same,%Inh,MEK4,16%
same,%Inh,MEK5,41%
same,%Inh,MEK6,0%
same,%Inh,MELK,1%
same,%Inh,MERTK,0%
same,%Inh,MET,13%
same,%Inh,MINK,71%
same,%Inh,MKK7,0%
same,%Inh,MKNK1,5%
same,%Inh,MKNK2,0%
same,%Inh,MLCK,9%
same,%Inh,MLK1,6%
same,%Inh,MLK2,0%
same,%Inh,MLK3,0%
same,%Inh,MRCKA,4%
same,%Inh,MRCKB,0%
same,%Inh,MST1R,34%
